“And” between values parts separate entries of the source, which are not always exact repeats. Identical values can stand only once. About 83,000 compounds went through this panel and 20% of them were active in at least one assay; those are over-represented in the sample as a whole.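 How to read the values: 0–100, growth inhibition (40 = 60% inhibited); 0, no net growth; -100 to 0, cell death (-40 = 40% of starting cells died; -100 = all dead).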 A number with no mark means an inactive call. The source made the active and inactive calls. How the source made its calls: active means growth percent below 10; inactive means the rest.

Common to all, as to assay: NCI-60 one-dose screen, 48 h (100 = growth as untreated, 0 = no growth, -100 = all killed)
Holding throughout (settings): 10 µM unless noted

In assay [1] the test system is NCI-H23 lung.
Assay [2] relates to NCI-H226 lung.
Assay [3] has as its system NCI-H322M lung.
Assay [4] concerns HOP-62 NSCLC.
For assay [5], the system named is NCI-H460 lung.
The test system of assay [6] is HOP-92 NSCLC.
Assay [7] deals with NCI-H522 lung.
Assay [8] concerns A549/ATCC NSCLC.
Assay [9] deals with 786-0 renal.
Assay [10] concerns COLO 205 colon.
The test system of assay [11] is DU-145 prostate.
The subject of assay [12] is K-562 leukemia.
In assay [13] the test system is MALME-3M melanoma.
In assay [14] the test system is MDA-MB-231 breast.
For assay [15], the system named is RXF 393 renal.
Assay [16] relates to SF-268 CNS.
Assay [17] relates to SF-295 CNS.
Assay [18] deals with SF-539 CNS.
Assay [19] deals with UACC-257 melanoma.
The subject of assay [20] is M14 melanoma.

As to `COc1ccc(-c2ccc(-c3ccc(C(=N)N)cn3)s2)cc1Cl`, the growth in assay [1] is -57.5% (active); in assay [2], 88.1%; in assay [3], -97.1% (active); in assay [4], -50.5% (active); in assay [5] it was -93% (active); in assay [6], -76.8% (active). For the same compound, the growth was -44.2% (active) in assay [7]; -58.2% (active) in assay [8]; -61.3% (active) in [9]; -51.7% (active) in [10]; -47% (active) in assay [11]; -47.8% (active) in [12]. In addition, the growth in assay [13] was -88% (active); in assay [14], -77.9% (active); in [15], 64.5%; in assay [16], -30.5% (active); in [17], -80.9% (active); in assay [18], -93.5% (active). In addition, the growth is -60.8% (active) in [19] and -81.7% (active) in assay [20].

Consider `COc1cc(-c2[nH]ncc2Nc2ccc(Cl)cc2)cc(OC)c1OC`, for which the growth in assay [1] is 55.5%; in assay [2], 73.2%; in assay [3], 64.2%; in [4], 50.1%; in [5] it was 73.6%; in assay [6], 60%. For the same compound, the growth in assay [7] was 51.5%; in assay [8], 67.6%; in assay [9] it was 64.3%; in assay [10] it was 107%; in assay [11] it was 102%; in assay [12] it was 47.2%. Further, the growth was 69.4% in [13]; 62.6% in [14]; 89.4% in [15]; 84.5% in assay [16]; 42.7% in assay [17]; 70.1% in [18]. The growth is 64.6% in assay [19] and 71.3% in assay [20].

In the case of `Nn1c(-c2ccc(Cl)cc2)nc2c(-c3ccc(Cl)cc3)nc3ccc(Cl)cc3c2c1=O`, the growth in [1] was 56.3%; in assay [2], 1.77% (active); in assay [3], 35.3%; in [4], -78.2% (active); in assay [5], -63.2% (active); in assay [6] it was 27.4%. Further, the growth was 48.9% in assay [7]; -61.2% (active) in assay [8]; -65.3% (active) in assay [9]; 22.3% in [10]; -32.5% (active) in [11]; 18.5% in [12]. Besides, the growth was 10.1% in assay [13]; 36.6% in [14]; 1.11% (active) in assay [15]; 14.8% in assay [16]; 22.6% in assay [17]; 14.1% in assay [18]. The figures for the growth in assay [19] and in [20] were 3.36% (active) and -0.438% (active), respectively.

In the case of `O=C1c2cccc3cccc(c23)C(=O)N1N1C(=O)c2cccc3c(N4CCNCC4)ccc(c23)C1=O`, the growth is 92.2% in [1]; 98.6% in [2]; 88.2% in [3]; 88.9% in assay [4]; 72.4% in assay [5]; 78.2% in assay [6]. Also, the growth in assay [7] was 93.8%; in assay [8] it was 89.9%; in assay [9], 73.7%; in [10], 95.2%; in [11] it was 107%; in [12] it was -59.2% (active). Further, the growth in assay [13] is 88.9%; in assay [14], 85.8%; in assay [15], 101%; in assay [16] it was 88.7%; in [17] it was 101%; in assay [18] it was 100%. Moreover, the figures for the growth in assay [19] and in assay [20] were 95.2% and 96.6%, respectively.

As for `O=C(N=Nc1c(O)[nH]c2ccccc12)Nc1ccccc1Cl`, the growth in assay [1] is 80.1%; in assay [2], 87.1%; in assay [3], 73.5%; in [4], 104%; in [5] it was 92.1%; in [6], 90.3%. The growth in [7] was 78.6%; in assay [8], 107%; in assay [9] it was 96.9%; in assay [10], 105%; in assay [11], 98.8%; in assay [12] it was 88.1%. In addition, the growth in [13] was 96.9%; in [14], 85.1%; in assay [15] it was 101%; in assay [16] it was 96.8%; in [17] it was 94.1%; in [18], 95.7%. Moreover, the growth in assay [19] is 92%; in assay [20] it was 94.7%.

Take `CCOc1ccccc1NC(=O)c1cc2ccccc2cc1O`: the growth in assay [1] is 16.4%; in assay [2], 71.8%; in assay [3] it was 84.1%; in assay [4], 98.4%; in assay [5] it was 26.9%; in [6], 5.82% (active). In addition, the growth is 12.9% in assay [7]; 36.8% in [8]; 70.7% in assay [9]; 111% in [10]; 78.5% in assay [11]; 22.8% in assay [12]. For the same compound, the growth was 49.8% in [13]; 54.9% in [14]; 63.2% in assay [15]; 80.6% in assay [16]; 106% in assay [17]; 84.6% in assay [18]. The growth in assay [19] is 54.2%; in assay [20], 64.6%.

On to `O=C(/C=C\c1ccc(Cl)c(Cl)c1)c1ccccc1`, for which the growth in [1] was 89.1%; in assay [2], 88.2% and 92.3%; in [3] it was 107%; in assay [4], 100% and 91.4%; in [5], 101% and 100%; in assay [6] it was 70.7%. The growth was 81% and 87.1% in [7]; 86.7% and 93.1% in assay [8]; 84.9% and 104% in [9]; 99.9% and 121% in assay [10]; 84.3% and 109% in [11]; 32.7% and 95.9% in [12]. For the same compound, the growth was 104% and 115% in assay [13]; 108% and 99.7% in assay [14]; 86.3% and 110% in assay [15]; 98.4% and 103% in [16]; 97.5% and 99.2% in assay [17]; 111% and 110% in assay [18]. For the same compound, the growth was 97.7% in [19]; 97.2% and 115% in assay [20].
